Screening data deposited in PubChem by National Center for Advancing Translational Sciences (NCATS).
Sfp PPTase inh – qHTS Assay for Inhibitors of Bacillus subtilis Sfp phosphopantetheinyl transferase (PPTase). actives 3.5% (n = 310,000). Biochemical Sfp PPTase activity, qHTS. Potency, µM, inactives show largest response in the series, negative = inhibition, most hits filed as inhibitors;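 further: the enzyme is Sfp with the accession as filed and its product quenches rhodamine fluorescence; 0% = enzyme reaction without inhibitor and -100% = no enzyme wells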
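Buffer: 50 mM Hepes-Na pH 7.6, 10 mM MgCl2, 0.01% Nonidet P-40, 0.01% BSA. Enzyme 15 nM, pre-exposed to compound 15 min; substrates then added and fluorescence change tracked over 30 min.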
G9a inh – qHTS Assay for Inhibitors of Histone Lysine Methyltransferase G9a | Histone-lysine N-methyltransferase EHMT2 (Homo sapiens), Q96KQ7 | G9a H3K9 monomethylation, AlphaScreen, 2 h | Potency, µM (series often up to 102 µM), inactives show at the top dose activity, negative = inhibition, hits mostly inhibitors | actives 8.8% (n = 350,000) | AID 504332, 2011; further: on the % scale 0 is the no-effect control and ±100 the full control effect; nearly all actives have a fitted effect of over 75% in size
Target sequence (Q96KQ7 913-1193 limits assumed): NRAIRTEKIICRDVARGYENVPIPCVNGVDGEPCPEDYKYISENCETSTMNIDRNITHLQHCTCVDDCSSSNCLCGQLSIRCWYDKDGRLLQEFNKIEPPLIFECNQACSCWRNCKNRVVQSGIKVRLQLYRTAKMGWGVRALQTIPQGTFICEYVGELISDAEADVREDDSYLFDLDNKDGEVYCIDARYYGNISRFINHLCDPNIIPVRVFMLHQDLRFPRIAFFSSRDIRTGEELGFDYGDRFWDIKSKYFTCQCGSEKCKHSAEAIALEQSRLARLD
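G9a (20 nM) was preincubated 15 min with compound, then reacted 2 h at room temperature with 500 nM biotin-H3K9 peptide and 20 µM SAM. Monomethyl-H3K9 detected by AlphaScreen using anti-H3K9me1 antibody.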
HP1b chromo inh – HTS for Inhibitors of HP1-beta Chromodomain Interactions with Methylated Histone Tails. Chromobox protein homolog 1 (Homo sapiens), P83916. AlphaScreen HP1-beta / biotin-H3K9me3 peptide binding. Potency, µM (titrated, usually from 114 µM), without a hit: at the top dose activity change, negative = inhibition, actives largely listed as inhibitors. actives 0.56% (n = 390,000). AID 540317, 2011; further: nearly all actives have a fitted effect of over 70% in size
Target sequence (P83916 whole entry, looked up): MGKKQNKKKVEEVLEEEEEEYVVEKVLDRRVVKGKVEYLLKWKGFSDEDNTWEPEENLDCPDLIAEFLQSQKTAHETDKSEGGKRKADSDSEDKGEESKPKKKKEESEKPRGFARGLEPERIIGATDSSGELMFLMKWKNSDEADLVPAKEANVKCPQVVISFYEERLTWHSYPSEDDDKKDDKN
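HP1-beta protein (50 nM final) preincubated 30 min at room temperature with biotinylated H3(1-18)K9me3 peptide (50 nM) in PBS pH 7.4, 0.01% Tween-20, then compound added for 30 min. AlphaScreen streptavidin donor/nickel chelate acceptor beads (10 ug/mL final), 30 min dark, luminescence read.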
BAZ2B block – qHTS Assay for Inhibitors of BAZ2B | AlphaScreen BAZ2B-H3K14Ac peptide displacement | Potency, µM (highest dose often 114 µM), inactives show at the top dose activity change, negative = inhibition, actives largely listed as inhibitors | actives 4.4% (n = 360,000) | AID 504333, 2011; further: on the % scale 0 is the no-effect control and ±100 the full control effect; nearly all actives have a fitted effect of over 60% in size
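Inhibition is scored as reduced AlphaScreen emission. The BAZ2B/b-H3(5-23)K14Ac complex (50 nM each) in PBS pH 7.4, 0.01% Tween-20 meets compound (up to 110 uM) for 30 min at RT before bead addition.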
PLK1 PBD block – qHTS for Inhibitors of PLK1-PDB (polo-like kinase 1 - polo-box domain): Primary Screen. Serine/threonine-protein kinase PLK1 (Homo sapiens), P53350. Plk1 PBD binding of FITC phosphopeptide, fluorescence polarization. Potency, µM, inactives show max response, negative = inhibition, usual class: inhibitors. actives 2.8% (n = 360,000). AID 720504, 2013; further: series mostly up to about 57 µM; on the % scale 0 is the no-effect control and ±100 the full control effect; nearly all actives have a fitted effect of over 65% in size
JMJD2A Tudor inh – qHTS Assay for Inhibitors of JMJD2A-Tudor Domain. Lysine-specific demethylase 4A (Homo sapiens), O75164. AlphaScreen JMJD2A-Tudor / H3K4me3 peptide binding. Potency, µM (highest dose often 114 µM), inactives show top-dose activity change, negative = inhibition, usual class: inhibitors. actives 4.4% (n = 390,000). AID 504339, 2011; further: on the % scale 0 is the no-effect control and ±100 the full control effect; nearly all actives have a fitted effect of over 50% in size
* = called active by the depositor; u = inconclusive; x = not tested or not shown; ! = not active in a repeat; [ ] = dose if it differs, or a comment. Only some compounds are listed: those with a hit (about 12% of all), similar ones and a draw of the others. The call rests on the fitted dose curve; in most records, active means well fitted curve in the direction sought with a large enough effect; inconclusive means small, poorly fitted or top-dose-only effect, or another doubt; inactive means no such curve, though single readings can be large; an effect the other way counts as inactive or inconclusive. Potency means the concentration at half of the fitted maximal effect.

SMILES	Sfp PPTase inh	G9a inh	HP1b chromo inh	BAZ2B block	PLK1 PBD block	JMJD2A Tudor inh
N#Cc1c(CSCC(=O)O)cc(=O)n2c1[nH]c1ccccc12	-8%	u	26%	-35%	2%	-16%
CCOc1ccccc1N1CCN(c2nc(N)c(C#N)c(CC#N)c2C#N)CC1	16µM*	u	6%	u	-19%	-30%
O=C(NNC(=S)Nc1ccc(Cl)c(Cl)c1)c1ccccn1	7%	x	-2%	4.5µM*	-16%	25µM*
Cc1cccc(/C=C(\C(=O)C(=O)O)c2ccc3ccccc3n2)c1	-3%	u	63%	x	-10%	-10%
O=C(O)c1ccccc1CSc1nc2ccccc2[nH]1	6%	50µM*	-10%	-16%	-21%	-17%
Cc1cc(C)nc(NS(=O)(=O)c2ccc(NC(=O)COc3ccccc3F)cc2)n1	x	17%[12.7 µM]	23%	3%	-2%	-13%
COc1ccccc1N1CCN(c2ccc([N+](=O)[O-])cc2Cl)CC1	-5%	3.2µM*	u	u	-16%	u
Cc1ccc(C(=O)Nc2ccc(Oc3ccc(C(=O)O)c(C(=O)O)c3)cc2)cc1C	3%	u	29%	-13%	u	79µM*
C=CCn1c(SCCN2CCOCC2)nc2c1c(=O)[nH]c(=O)n2C	-6%	-34%[12.7 µM]	30%	13%	-14%	1%
COc1ccc(CNCCC(c2ccc(C)cc2)c2ccco2)cc1 (stereo not given)	x	5µM*	u	79µM*	x	25µM*
CNC(=S)N(CCc1c(C)[nH]c2ccc(C)cc12)Cc1cccs1	14%	45µM*	-4%	x	9%	u
COc1cc(/C=C2\SC(=S)N(Nc3ccccc3)C2=O)ccc1O	u	u	50µM*	40µM*	20%	45µM*
COc1cc(/C=N/NC(=O)c2cccnc2)ccc1OCC(=O)N1CCOCC1	25%	26%	12%	0%	-10%	-14%
COc1ccc2c(Sc3ccc(Cl)cc3)c(C(=O)NCCCN3CCCCC3)[nH]c2c1	x	-50%[59 µM]	6%	-23%	x	-30%
COc1ccccc1CNc1nc(-c2ccccc2OC)nc2ccccc12	-20%	-4%[0.501 µM]	x	x	x	x
Cc1nn(-c2ccc(C(=O)O)cc2)c(N)c1-c1ccccc1	13%	-32%	45%	-11%	-13%	-3%[11.4 µM]
COc1ccc(C2NN=C(c3ccc(C)cc3)S2)cc1 (stereo not given)	9%	32µM*	18%	11%	u	-12%
CC(=O)N1CCc2cc(S(=O)(=O)Nc3cccc(C(F)(F)F)c3)ccc21	7%	6%	9%	3%	-8%	89µM*
Cc1c(C)n(C(=O)CSc2nc3ccccc3[nH]2)c2ccccc12	-1%	50µM*	2%	u	-18%	u
Cc1c(N=Cc2cc3c(cc2[N+](=O)[O-])OCO3)cccc1[N+](=O)[O-]	x	x	-9%	x	u	u
CCOC(=O)N1CCN(S(=O)(=O)c2ccc(C(=O)N(CCN(CC)CC)c3nc4c(C)cccc4s3)cc2)CC1	-3%	50µM*	-11%	u	1%	u
COc1ccc(CCC(C)NCC(C)c2ccccc2)cc1 (stereo not given)	2%	x	70%	2%	-8%	-10%
CCCNC(=O)[C@H]1O[C@@H]1C(=O)N[C@H](C(=O)N1CCC[C@H]1C(=O)OC)[C@@H](C)CC	21%	41%[59 µM]	x	x	x	x
O=C(O)C1CCN(C(=O)c2ccccc2Cl)CC1	3%	3%[59 µM]	36%	-2%	-3%	0%
Cc1ccc(NC(=O)COC(=O)c2ccn(C)n2)cc1	2%	u	-5%	-2%	-7%	-13%
SMILES	Sfp PPTase inh	G9a inh	HP1b chromo inh	BAZ2B block	PLK1 PBD block	JMJD2A Tudor inh
COc1ccc(NC(=O)N2CCC3(CC2)CCN(S(C)(=O)=O)CC3)cc1	24%	-1%[12.7 µM]	x	x	x	x
CCCCCCCCCCCCCCOS(=O)(=O)O	14%	x	x	x	x	x
Cc1sc(NC(=O)C2=COCCO2)nc1-c1ccc(Cl)cc1	x	-44%	24%	-8%	-1%	-1%
CN(C)c1ccc(NC(=O)Nc2csc3ccccc23)cc1	19%	8.9µM*	-8%	35µM*	0%	u
S=c1[nH]nc(-c2ccc3ccccc3n2)n1-c1ccc(Cl)cc1	16%	u	13%	4%	-19%	u
Cc1ccc(S(=O)(=O)/N=C2\C=C(NS(=O)(=O)c3ccccc3)C(=O)c3ccccc32)c(C)c1	x	x	22µM*	x	19µM*	22µM*
Cc1ccccc1N(C)S(=O)(=O)c1nnc(NC(=O)c2ccccc2F)s1	21%	4µM*!	32%	14µM*!	-24%	45µM*!
COC(=O)[C@@H]1C[C@H]1[C@@H](NS(=O)(=O)c1ccc2ccccc2c1)c1ccccc1	-4%	x	x	x	x	x
COc1ccccc1/C=C/C=N/n1c(-c2ccc(C)cc2)n[nH]c1=S	-19%	u	-19%	-28%	-26%	-31%
Clc1cccc(CNc2nc(-c3cccnc3)nc3ccccc23)c1	-29%	45µM*	-14%	u	7%	u
O=C(OCC(=O)N1CCN(c2ccccc2)CC1)c1ccc(Cl)nc1	x	u	13%	-1%	-8%	-2%
Cc1cc2c(s1)c1cnn(Cc3ccc(F)c(C)c3)c(=O)c1n2C	x	x	x	x	x	-9%
COc1ccc(-c2nnc3n2N=C(c2ccccc2OC)CS3)c(OC)c1	-11%	x	x	x	x	-19%
Oc1ccc(NCc2cccs2)cc1	u	40µM*	u	u	-24%	-33%
CCc1nc2c(OCC=C(C)C)cccn2c1N(C)C(=O)c1ccc(OC)cc1	x	x	x	x	-9%	x
CN1CCN(C2=NC(=O)/C(=C/c3ccccc3OS(=O)(=O)c3ccccc3)S2)CC1	20µM*	45µM*	-1%	-14%	u	-13%
CCc1cc(-c2n[nH]c(CCC(=O)O)c2-c2nc3ccccc3n2C)c(O)cc1O	0%	7.1µM*	29%	-25%	-1%	-17%
CCn1cc(C(=O)NCCc2ccc(Cl)cc2)c(=O)c2cc(S(=O)(=O)N3CCC(C)CC3)ccc21	x	-23%[59 µM]	24%	x	x	-15%
O=C(Nc1c(Cl)cc2c(c1Cl)Cc1cc([N+](=O)[O-])ccc1-2)C(Cl)Cl	x	x	31%	x	5%	-16%
